# Measurements: paper PMC5540273 (PLoS ONE, 2017)
# What was measured:
# Details in all cases: concentration: 1 μM,replicates: in singlicate; n = 1
# MAPKAPK5 = tested on: MAPKAPK5
# MARK1 = tested on: MARK1
# MARK2 = tested on: MARK2
# MARK3 = tested on: MARK3
# MARK4 = tested on: MARK4
# MAST1 = tested on: MAST1
# MEK1 = tested on: T1, MEK1
# T1 construct: gene MAP2K1
# MEK2 = tested on: T2, MEK2
# T2 construct: gene MAP2K2
# MEK3 = tested on: T3, MEK3
# T3 construct: gene MAP2K3
# MEK4 = tested on: T4, MEK4
# T4 construct: gene MAP2K4
# 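Note: KINOMEscan kinase panel screen.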
Compound,%Inh (MAPKAPK5) [%],%Inh (MARK1) [%],%Inh (MARK2) [%],%Inh (MARK3) [%],%Inh (MARK4) [%],%Inh (MAST1) [%],%Inh (MEK1) [%],%Inh (MEK2) [%],%Inh (MEK3) [%],%Inh (MEK4) [%]
C[C@@H](Oc1cc(-n2cnc3cc(-c4ccncc4)ccc32)sc1C(N)=O)c1ccccc1Cl [GSK479719],0,0,100,1,12,0,0,0,0,37
Cc1cccc(-c2nc(Nc3ccncc3)c3sccc3n2)n1 [GW869641],9,23,34,20,30,23,25,20,32,35
Cc1ccc2c(-c3ccnc(Nc4ccc(C(F)(F)F)cc4)n3)cnn2n1 [GW819776],0,17,0,0,32,41,32,40,90.7,63
CNC(=O)c1ccccc1Nc1nc(Nc2cccc(CS(C)(=O)=O)c2)ncc1C.O=CO [GSK1520489],0,71,87,72,92.3,5,94.5,91.1,69,56
O=C(Nc1n[nH]c2cc(-c3ccco3)ccc12)C1CC1 [SB-737447],12,12,39,42,0,30,0,0,30,18
CN1CCN(CCNc2nc3cc(Oc4ccc(NC(=O)Nc5cc(C(F)(F)F)ccc5F)cc4)ccc3[nH]2)CC1.Cl.Cl [GW768504],0,19,0,12,32,7,0,31,0,0
COc1cc(Nc2nccc(N3CCC(NC(=O)c4cccc(C#N)c4)C3)n2)cc(OC)c1OC (stereo not shown) [GSK1379751],0,100,0,0,100,0,0,0,0,19
c1ccc(Oc2ccc(Nc3ccnc4ccc(-c5ccccn5)cc34)cc2)cc1 [GW407034],0,0,0,0,0,2,85,66,0,16
COc1cccc(OC)c1C(=O)Nc1cccc(-c2nn3ccccc3c2-c2ccnc(Nc3cccc(F)c3)n2)c1 [GSK361065],8,17,8,7,14,9,28,41,30,0
O=C(Nc1ccc(Oc2ccc3nc(NC(=O)C4CC4)cn3n2)c(F)c1)c1cccn(-c2ccccc2)c1=O,0,0,0,29,0,10,0,25,0,0
CCNCC(Cc1ccccc1)NC(=O)c1cc(Br)c(-c2ccnc3[nH]ccc23)s1.Cl.Cl (stereo not shown) [GSK1383280],0,12,72,69,0,0,0,0,89,57
O=C(NCC1CC1)c1ccc(-c2cc(C(=O)NC3CC3)ccc2F)cc1 [GW810445],0,0,0,0,2,36,2,13,0,0
Cn1ccc2ncnc(Oc3ccc(NC(=O)Nc4ccnc(C(F)(F)F)c4)c(Cl)c3)c21,0,0,0,0,0,0,4,15,8,0
Cc1cccc2c(-c3ccncc3)c(-c3ccc(F)cc3)nn12.Cl [GW461487],0,0,0,0,0,0,39,0,0,52
CCn1c(-c2nonc2N)nc2cncc(Br)c21 [SB-738004],0,0,21,0,6,53,22,29,49,0
Cc1ccc(C(=O)Nc2ccc(Oc3ccc4nc(NC(=O)C5CC5)cn4c3)c(F)c2)c(=O)n1-c1ccccc1,0,0,0,32,15,31,0,29,0,0
CC(C)c1nc(-c2cccc(NS(=O)(=O)c3ccccc3)c2)c(-c2ccnc(Nc3ccc4c(c3)CN(C)CC4)n2)s1 [GSK1649598],0,31,0,14,3,0,52,77,17,99.5
Cn1ccc2ncnc(Oc3ccc(NC(=O)Nc4cnn(C(C)(C)C)c4)c(Cl)c3)c21,0,10,6,0,16,0,0,15,3,0
C[C@@H]1CNc2c(sc3ccc4nc(-c5ccncc5)ccc4c23)C(=O)N1,100,0,0,0,0,12,0,0,13,0
